From ChEMBL document CHEMBL1961873, “Compounds: GSK PKIS; Assays: Nanosyn kinase panel” (2012)

What was measured:
[1] = target: Serine/threonine-protein kinase MRCK alpha (Homo sapiens) (UniProt Q5VT25); details: at 0.1 µM
[2] = target: Serine/threonine-protein kinase MRCK alpha (Homo sapiens) (UniProt Q5VT25); details: at 1 µM
[3] = target: Serine/threonine-protein kinase MRCK beta (Homo sapiens) (UniProt Q9Y5S2); details: at 0.1 µM
[4] = target: Serine/threonine-protein kinase MRCK beta (Homo sapiens) (UniProt Q9Y5S2); details: at 1 µM
[5] = target: Ribosomal protein S6 kinase alpha-5 (Homo sapiens) (UniProt O75582); details: at 0.1 µM
[6] = target: Ribosomal protein S6 kinase alpha-5 (Homo sapiens) (UniProt O75582); details: at 1 µM
[7] = target: Ribosomal protein S6 kinase alpha-4 (Homo sapiens) (UniProt O75676); details: at 0.1 µM
[8] = target: Ribosomal protein S6 kinase alpha-4 (Homo sapiens) (UniProt O75676); details: at 1 µM
[9] = target: Ribosomal protein S6 kinase beta-1 (Homo sapiens) (UniProt P23443); details: at 0.1 µM
[10] = target: Ribosomal protein S6 kinase beta-1 (Homo sapiens) (UniProt P23443); details: at 1 µM
[11] = target: T1, 3-phosphoinositide-dependent protein kinase 1 (Homo sapiens) (UniProt O15530); details: at 0.1 µM;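 further: values are mean inhibition of PDK1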
T1 sequence (whole entry): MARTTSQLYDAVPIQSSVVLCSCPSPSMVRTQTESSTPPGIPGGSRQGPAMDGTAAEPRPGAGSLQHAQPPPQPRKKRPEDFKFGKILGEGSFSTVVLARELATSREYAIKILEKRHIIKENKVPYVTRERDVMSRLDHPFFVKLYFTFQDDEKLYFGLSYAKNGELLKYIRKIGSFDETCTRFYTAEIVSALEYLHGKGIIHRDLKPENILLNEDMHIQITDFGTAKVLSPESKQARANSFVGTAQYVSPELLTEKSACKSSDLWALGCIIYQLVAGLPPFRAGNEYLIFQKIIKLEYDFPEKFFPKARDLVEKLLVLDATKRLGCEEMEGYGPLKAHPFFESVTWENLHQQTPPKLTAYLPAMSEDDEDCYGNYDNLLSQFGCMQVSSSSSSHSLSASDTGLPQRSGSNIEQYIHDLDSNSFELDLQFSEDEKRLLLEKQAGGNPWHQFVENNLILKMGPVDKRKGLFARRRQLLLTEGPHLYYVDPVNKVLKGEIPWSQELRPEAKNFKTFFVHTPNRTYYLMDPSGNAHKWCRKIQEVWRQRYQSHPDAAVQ

[12] = target: cAMP-dependent protein kinase catalytic subunit alpha (Homo sapiens) (UniProt P17612); details: at 0.1 µM
[13] = target: cAMP-dependent protein kinase catalytic subunit alpha (Homo sapiens) (UniProt P17612); details: at 1 µM
[14] = target: Protein kinase C alpha type (Homo sapiens) (UniProt P17252); details: at 0.1 µM
[15] = target: Protein kinase C alpha type (Homo sapiens) (UniProt P17252); details: at 1 µM
[16] = target: Protein kinase C beta type (Homo sapiens) (UniProt P05771); details: at 0.1 µM
[17] = target: Protein kinase C beta type (Homo sapiens) (UniProt P05771); details: at 1 µM
[18] = target: Protein kinase C eta type (Homo sapiens) (UniProt P24723); details: at 0.1 µM
[19] = target: Protein kinase C eta type (Homo sapiens) (UniProt P24723); details: at 1 µM
[20] = target: Protein kinase C gamma type (Homo sapiens) (UniProt P05129); details: at 0.1 µM;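 further: values are mean percent inhibition of PKC gamma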

Ribosomal protein S6 kinase beta-1 (Homo sapiens), sequence (P23443 whole entry, looked up): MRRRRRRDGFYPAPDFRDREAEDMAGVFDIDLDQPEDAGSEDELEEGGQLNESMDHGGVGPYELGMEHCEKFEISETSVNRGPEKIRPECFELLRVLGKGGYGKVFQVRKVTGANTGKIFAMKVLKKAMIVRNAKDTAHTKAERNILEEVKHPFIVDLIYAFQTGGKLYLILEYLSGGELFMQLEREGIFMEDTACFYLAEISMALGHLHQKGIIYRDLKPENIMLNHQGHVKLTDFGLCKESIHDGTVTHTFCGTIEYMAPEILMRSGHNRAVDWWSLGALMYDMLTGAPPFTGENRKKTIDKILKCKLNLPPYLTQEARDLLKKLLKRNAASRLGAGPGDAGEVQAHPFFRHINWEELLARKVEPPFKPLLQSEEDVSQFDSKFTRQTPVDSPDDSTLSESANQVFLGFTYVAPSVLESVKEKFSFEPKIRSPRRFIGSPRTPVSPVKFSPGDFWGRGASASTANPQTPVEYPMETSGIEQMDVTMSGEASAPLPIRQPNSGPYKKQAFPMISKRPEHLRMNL
Ribosomal protein S6 kinase alpha-4 (Homo sapiens), sequence (O75676 whole entry, looked up): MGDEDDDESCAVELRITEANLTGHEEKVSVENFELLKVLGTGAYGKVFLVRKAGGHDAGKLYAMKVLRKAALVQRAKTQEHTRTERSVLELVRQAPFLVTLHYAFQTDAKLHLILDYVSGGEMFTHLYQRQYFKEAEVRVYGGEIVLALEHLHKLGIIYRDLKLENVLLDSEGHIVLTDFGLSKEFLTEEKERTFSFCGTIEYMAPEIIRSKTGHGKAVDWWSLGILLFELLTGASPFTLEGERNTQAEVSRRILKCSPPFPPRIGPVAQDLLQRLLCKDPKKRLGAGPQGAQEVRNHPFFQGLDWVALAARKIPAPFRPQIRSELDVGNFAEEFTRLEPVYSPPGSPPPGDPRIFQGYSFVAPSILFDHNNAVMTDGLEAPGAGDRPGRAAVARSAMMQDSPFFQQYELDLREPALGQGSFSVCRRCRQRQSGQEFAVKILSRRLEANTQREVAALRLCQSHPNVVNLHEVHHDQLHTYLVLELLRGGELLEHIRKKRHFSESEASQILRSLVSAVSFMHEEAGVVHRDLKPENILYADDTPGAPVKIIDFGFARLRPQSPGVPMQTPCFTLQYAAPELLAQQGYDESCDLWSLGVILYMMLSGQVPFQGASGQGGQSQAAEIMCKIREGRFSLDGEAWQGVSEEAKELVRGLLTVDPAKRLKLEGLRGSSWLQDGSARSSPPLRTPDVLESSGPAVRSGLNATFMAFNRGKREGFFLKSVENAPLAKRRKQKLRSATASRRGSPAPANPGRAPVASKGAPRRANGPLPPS
Protein kinase C beta type (Homo sapiens), sequence (P05771 2-671 limits assumed): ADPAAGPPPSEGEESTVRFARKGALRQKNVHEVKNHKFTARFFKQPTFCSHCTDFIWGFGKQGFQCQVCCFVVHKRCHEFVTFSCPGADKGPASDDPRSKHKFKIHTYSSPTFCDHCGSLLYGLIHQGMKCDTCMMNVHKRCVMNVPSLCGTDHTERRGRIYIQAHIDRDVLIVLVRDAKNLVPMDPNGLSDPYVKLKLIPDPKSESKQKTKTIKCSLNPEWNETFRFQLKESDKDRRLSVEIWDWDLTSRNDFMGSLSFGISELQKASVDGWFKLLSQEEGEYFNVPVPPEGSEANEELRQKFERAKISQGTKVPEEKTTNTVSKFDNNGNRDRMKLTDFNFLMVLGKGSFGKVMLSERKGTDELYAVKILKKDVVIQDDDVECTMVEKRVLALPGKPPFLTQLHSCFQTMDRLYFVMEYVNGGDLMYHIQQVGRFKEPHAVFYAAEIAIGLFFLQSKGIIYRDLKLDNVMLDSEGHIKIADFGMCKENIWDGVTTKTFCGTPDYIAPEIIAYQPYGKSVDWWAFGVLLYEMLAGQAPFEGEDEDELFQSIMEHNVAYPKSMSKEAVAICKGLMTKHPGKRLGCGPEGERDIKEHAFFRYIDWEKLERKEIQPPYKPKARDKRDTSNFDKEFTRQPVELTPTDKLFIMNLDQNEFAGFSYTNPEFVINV
Ribosomal protein S6 kinase alpha-5 (Homo sapiens), sequence (O75582 whole entry, looked up): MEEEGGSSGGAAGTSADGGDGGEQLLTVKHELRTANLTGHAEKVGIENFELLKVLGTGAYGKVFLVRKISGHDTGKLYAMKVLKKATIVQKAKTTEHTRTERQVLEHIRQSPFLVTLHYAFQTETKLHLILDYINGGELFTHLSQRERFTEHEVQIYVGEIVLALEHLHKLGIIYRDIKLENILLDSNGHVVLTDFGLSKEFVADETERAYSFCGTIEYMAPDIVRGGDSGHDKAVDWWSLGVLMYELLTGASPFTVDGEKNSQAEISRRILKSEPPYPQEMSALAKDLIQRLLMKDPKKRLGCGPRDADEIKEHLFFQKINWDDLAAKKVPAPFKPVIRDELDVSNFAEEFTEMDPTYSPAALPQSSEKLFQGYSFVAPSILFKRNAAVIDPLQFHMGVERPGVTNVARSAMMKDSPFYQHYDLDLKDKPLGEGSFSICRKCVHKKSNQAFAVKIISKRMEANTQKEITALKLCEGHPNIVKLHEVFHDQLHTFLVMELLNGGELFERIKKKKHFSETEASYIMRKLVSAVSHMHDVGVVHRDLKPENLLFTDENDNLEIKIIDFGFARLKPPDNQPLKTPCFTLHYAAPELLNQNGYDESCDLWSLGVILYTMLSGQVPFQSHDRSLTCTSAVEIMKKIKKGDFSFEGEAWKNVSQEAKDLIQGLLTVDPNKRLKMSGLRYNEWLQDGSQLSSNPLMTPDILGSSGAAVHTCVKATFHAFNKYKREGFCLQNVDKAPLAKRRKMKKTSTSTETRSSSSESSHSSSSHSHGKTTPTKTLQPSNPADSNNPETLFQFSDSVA
Protein kinase C eta type (Homo sapiens), sequence (P24723 whole entry): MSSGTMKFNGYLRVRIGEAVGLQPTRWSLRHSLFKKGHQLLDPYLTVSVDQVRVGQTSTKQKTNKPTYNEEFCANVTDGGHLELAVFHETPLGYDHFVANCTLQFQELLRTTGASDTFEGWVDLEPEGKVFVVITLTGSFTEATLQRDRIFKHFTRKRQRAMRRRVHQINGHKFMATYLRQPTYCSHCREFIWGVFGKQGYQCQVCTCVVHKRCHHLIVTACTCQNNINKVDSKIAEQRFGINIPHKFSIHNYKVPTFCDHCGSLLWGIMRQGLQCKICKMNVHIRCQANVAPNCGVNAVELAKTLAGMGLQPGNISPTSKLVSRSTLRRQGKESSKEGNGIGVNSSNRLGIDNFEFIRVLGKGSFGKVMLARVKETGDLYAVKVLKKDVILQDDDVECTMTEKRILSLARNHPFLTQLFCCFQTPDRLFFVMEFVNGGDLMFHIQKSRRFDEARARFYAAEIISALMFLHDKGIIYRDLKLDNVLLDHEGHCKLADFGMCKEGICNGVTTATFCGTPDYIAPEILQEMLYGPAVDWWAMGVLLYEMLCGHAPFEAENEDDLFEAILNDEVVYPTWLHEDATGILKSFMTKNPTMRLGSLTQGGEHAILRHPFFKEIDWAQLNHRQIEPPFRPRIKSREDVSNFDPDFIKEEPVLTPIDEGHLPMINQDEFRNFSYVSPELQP

| SMILES | inhibition [1] [%] | inhibition [2] [%] | inhibition [3] [%] | inhibition [4] [%] | inhibition [5] [%] | inhibition [6] [%] | inhibition [7] [%] | inhibition [8] [%] | inhibition [9] [%] | inhibition [10] [%] | inhibition [11] [%] | inhibition [12] [%] | inhibition [13] [%] | inhibition [14] [%] | inhibition [15] [%] | inhibition [16] [%] | inhibition [17] [%] | inhibition [18] [%] | inhibition [19] [%] | inhibition [20] [%] |
| --- | --- | --- | --- | --- | --- | --- | --- | --- | --- | --- | --- | --- | --- | --- | --- | --- | --- | --- | --- | --- |
| CC(C)c1ccc(Nc2nccc(-c3cnn4ncccc34)n2)cc1 | -1.68 | -0.92 | -1.18 | -0.74 | 0.84 | 1.36 | 1.31 | 2.98 | 0.78 | 1.58 | 2.46 | 1.64 | 1.72 | 0.38 | 6.9 | 0.55 | 1.57 | 1.03 | 3.89 | 1.93 |
| Cc1cc(O)cc(C)c1/C=C/c1cncc(C(=O)N(C)C)c1 | 0.02 | 0.32 | 0.83 | 1.36 | 2 | 4.09 | 1.39 | 2.46 | 0.39 | 3.03 | 4.18 | 1.98 | 0.93 | 0.28 | 1.71 | 0.67 | 1.26 | 3 | 4.61 | 1.75 |
| COc1cccc(-n2ncc3c(N/N=C/c4ccc(S(C)(=O)=O)cc4)ncnc32)c1 | -0.29 | -0.45 | 0.04 | 0.16 | -1.19 | -0.55 | 1.78 | 2.04 | 1.23 | 5.85 | 2.37 | -3.29 | -0.93 | -3.07 | -0.59 | 2.22 | 7.27 | 1.23 | 2.85 | 1.86 |
| ON=C1CCc2cc(-c3nc(C4CCNCC4)[nH]c3-c3ccncc3)ccc21 | 1.01 | 1.89 | -0.75 | 1.17 | -0.09 | -0.44 | -0.82 | 1.3 | 0.43 | -1.14 | -0.07 | 1.54 | 18.8 | 1.13 | 2.47 | -0.12 | 11.1 | -0.55 | 2.63 | -1.91 |
| CN(C)C(=O)O[C@H]1CN[C@H](C#Cc2cc3ncnc(Nc4ccc(OCc5cccc(F)c5)c(Cl)c4)c3s2)C1 | -0.3 | -0.73 | 0.58 | 2.77 | 2.4 | 4.95 | 0.06 | 4.03 | 0.89 | 2.08 | 1.92 | 2.32 | 4.73 | 0.57 | -0.37 | -1.06 | 0.39 | 1.05 | 1.68 | 3.2 |
| Cc1ccc(O)cc1Nc1ccnc2ccc(S(C)(=O)=O)cc12 | -0.59 | 3.17 | -0.33 | 1.42 | 11.4 | 9.44 | 2.55 | 3.94 | 3.76 | 2.87 | 1.13 | 3.25 | 11.9 | 1.78 | 11.2 | 1.93 | 4.87 | 2.56 | 6.46 | 0.83 |
| Cc1ccc2c(-c3ccnc(Nc4ccc5c(c4)OCCO5)n3)c(-c3ccc(C(F)(F)F)cc3)nn2n1 | -5.75 | -1.13 | 0.19 | 0.96 | -0.15 | -1.56 | 0.87 | 2.08 | 0.35 | 0.24 | -0.78 | 4.47 | 7.16 | 0.21 | 1.55 | 2.2 | 2.03 | 0.94 | 3.26 | 1.27 |
| CC(C)c1ccc2c(c1)NC(=O)/C2=N/Nc1ccc(S(N)(=O)=O)cc1 | 2.04 | -2.97 | -0.17 | -1.37 | -0.47 | -2.62 | 0.04 | -1.31 | -0.81 | -1.36 | 0.82 | 1.46 | 0.47 | -0.57 | 0.11 | -0.04 | -5.38 | 2.07 | -1.13 | -0.1 |
| O=S(=O)(CCOCc1ccc(-c2ccc3ncnc(Nc4ccc(OCc5cccc(F)c5)c(Cl)c4)c3c2)o1)c1ccccc1 | 0.06 | -0.21 | 0.42 | 1.18 | 0.65 | 0.85 | -0.78 | 0.33 | -1.35 | -0.16 | -0.28 | 0.54 | -0.2 | 0.23 | 0.58 | -0.21 | -0.92 | 1.32 | 1.22 | 0.84 |
| O=C1Nc2ccc(-c3cccnc3)cc2C1=Cc1cc(Br)c(O)c(Br)c1 | 0.24 | -0.62 | 0.92 | 1.01 | 3.3 | 3.39 | 0.89 | 2.67 | 2.32 | 2.15 | 3.18 | 1.62 | 1.19 | 1.72 | 2.45 | 0.24 | -1.03 | 3.09 | 0.7 | 4.09 |
| CCS(=O)(=O)c1ccc(OC)c(Nc2ncc(-c3cccc(OC)c3)o2)c1 | -0.07 | -0.94 | -0.48 | 0.59 | 3.23 | 7.32 | -0.21 | 3.76 | 0.98 | 1.18 | 1.14 | 1.07 | 1.26 | 1.39 | 5.21 | 0.07 | -1.05 | -0.85 | 1.66 | 2.11 |
| Cc1ccc(C(=O)NC2CC2)cc1-c1ccc2[nH]ncc2c1 | 1.33 | 0.57 | 0.35 | 5.75 | -4.06 | -3.97 | -1.94 | -1.58 | -1.62 | -3.02 | -3.15 | -2.46 | 0.47 | -0.47 | 0.07 | -0.41 | -0.31 | -4.21 | -3.72 | -0.11 |
| O=C1Nc2ccccc2/C1=C/Nc1ccc2[nH]c(=O)[nH]c2c1 | -0.3 | 1.93 | -0.63 | -1.04 | 3.99 | 5.92 | 3.86 | 16.6 | 2.55 | 11.1 | 9.34 | 2.27 | 4.1 | 0.57 | 2.34 | 0.19 | 4.33 | 3.3 | 3.84 | 2.03 |
| CCn1c(-c2nonc2N)nc2ccc(F)cc21 | -0.42 | 3.28 | -0.61 | 1.2 | 7.13 | 21.2 | 3.5 | 10.8 | 3.92 | 28.4 | -0.67 | 2.75 | 6.34 | 1 | 1.33 | 2.61 | 15.6 | 6.39 | 26.6 | 4.75 |
| COc1cccc(-n2nc(C)c3c(N/N=C(\C)c4ccncc4)ncnc32)c1 | 1.87 | -2.42 | 0.02 | -0.47 | 0.18 | -0.52 | 0.44 | 0.3 | 0.29 | -0.38 | 2.62 | 0.69 | -0.34 | -0.84 | -1.11 | 0.03 | -2.45 | -0.66 | -5.32 | 1.51 |
| NS(=O)(=O)c1ccc(N/N=C2\C(=O)Nc3ccc(Cl)cc32)cc1 | -0.18 | 2.52 | 0.03 | 0.67 | -2.92 | -0.64 | 2.66 | 5.77 | 1.75 | 2.32 | 2.36 | 3.49 | 4.12 | 0.69 | 1.45 | 1.35 | 2.75 | 4.13 | 4.71 | -1.84 |
| Cc1nc(-c2ccccc2)n2nc(NCCCN3CCOCC3)ncc12 | 6.14 | 2.64 | 0.51 | 0.04 | 0.53 | 1.08 | 2.47 | 3.6 | 1.34 | 2.24 | 2.52 | 2.1 | 2.12 | -0.23 | 0.9 | -0.19 | 0.04 | 0.77 | 4.23 | 2.71 |
